According to PubChem BioAssay:
Values joined by “and” are separate entries in the source; they are usually repeats but may differ in a detail not shown here. Equal values may be shown once. Records with an inconclusive call do not appear. Active and inactive are the calls of the source.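 How the source made its calls, unless noted: active means normalized viability below 100% at a tested concentration; inactive means the rest.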

Assays:
[1] = growth inhibition of DIPG glioma cells, dose response, cell-based, SU-DIPG-XVII, MIPE5.0, CellTiter-Glo, qHTS (AID 1347060; cut-off not given, nearly all actives have AC50 up to about 26 µM;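 further: cells exposed to compound for 48 hours before viability readout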); settings: SU-DIPG-XVII viability, CellTiter-Glo ATP luminescence
[2] = growth inhibition of DIPG glioma cells, dose response, cell-based, JHH-DIPG-1, MIPE4.0, CellTiter-Glo, qHTS (AID 1347062; cut-off not given, nearly all actives have AC50 up to about 27 µM;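 further: cells exposed to compound for two days before readout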); settings: JHH-DIPG-1 viability, CellTiter-Glo ATP luminescence
[3] = growth inhibition of DIPG glioma cells, dose response, cell-based, SU-DIPG-IV, MIPE4.0, CellTiter-Glo, qHTS (AID 1347063; cut-off not given, nearly all actives have AC50 up to about 30 µM;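 further: compound exposure lasted 48 hours before the viability readout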); settings: SU-DIPG-IV viability, CellTiter-Glo ATP luminescence
[4] = growth inhibition of DIPG glioma cells, dose response, cell-based, SU-DIPG-XIII, MIPE5.0, CellTiter-Glo, qHTS (AID 1347064; cut-off not given, nearly all actives have AC50 up to about 23 µM;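 further: cells exposed to compound for 48 hours before the viability read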); settings: SU-DIPG-XIII viability, CellTiter-Glo ATP luminescence
[5] = viability loss in pontine glioma line – cell-based, SU-DIPG-XXV, MIPE5.0, CellTiter-Glo, qHTS, dose response (AID 1347065; cut-off not given, nearly all actives have AC50 up to about 26 µM;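 further: cells exposed to compound for 48 hours before ATP readout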); settings: CellTiter-Glo ATP luminescence
[6] = JHH-DIPG-1 glioma cell viability, MIPE5.0 library, CellTiter-Glo luminescence, qHTS (AID 1347067; cut-off not given, nearly all actives have AC50 up to about 26 µM;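 further: cells exposed to compound for 48 hours before readout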); settings: JHH-DIPG-1 glioma viability, CellTiter-Glo ATP luminescence
[7] = sensitizers of A549 cells to miR-34 induction, primary screen, imaging, A549 dox-inducible miR-34, nuclei and caspase counts (AID 1347080;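 active means compounds whose cell count with miR-34 switched on is under 0.7 times the count with it off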); settings: A549 miR-34 inducible, Hoechst nuclei count, 48 h
[8] = survival rescue of mitochondrial mutant cells in low glucose, primary screen, MELAS cybrids, Rieske KO mouse fibroblasts, CellTiter-Glo (AID 1508586;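 active means mean z-score across replicates of 1.96 or higher in either the MELAS or the Rieske mutant cell line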;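 further: z relative to plate mean and SD of compound and empty wells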)
[9] = LFS_MB_P medulloblastoma growth inhibition, cell-based, chromothripsis tumors, cisplatin or BGB combos (AID 1671449; in the data active means inhibition above about 80%;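 further: cells exposed for 96 hours; 0% = vehicle DMSO and 100% = killing by high DMSO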); settings: LFS_MB_P medulloblastoma cells
[10] = HDN33 neuroblastoma growth inhibition, cell-based, chromothripsis tumors, cisplatin or BGB combos (AID 1671450; in the data active means inhibition above about 80%;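 further: cells exposed to compound for four days; 0% = vehicle DMSO and 100% = cell killing by high DMSO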); settings: HDN33 neuroblastoma cells, stronger effect = higher value
[11] = ICB984 medulloblastoma cell growth inhibition, synergistic combos for chromothripsis tumors, cisplatin or BGB combos (AID 1671451; call rule not given here;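 further: cells exposed for 96 hours before readout; 0% = vehicle DMSO and 100% = killing by high DMSO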); settings: ICB984 medulloblastoma cells, drug combinations, stronger effect = higher value
[12] = HTB85 osteosarcoma cell growth inhibition, synergistic combos for chromothripsis tumors, BGB or cisplatin IC20 combos (AID 1671453; in the data active means inhibition above about 80%;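 further: cells exposed for 96 hours before readout; 0% = vehicle DMSO and 100% = high DMSO killing control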); settings: HTB85 osteosarcoma cells, drug combinations, stronger effect = higher value
[13] = MDA-MB-436 breast carcinoma cell growth inhibition, synergistic combos for chromothripsis tumors, BGB or cisplatin combos (AID 1671458; call rule not given here;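 further: cells exposed for 96 hours; 0% = vehicle DMSO and 100% = killing by high DMSO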); settings: MDA-MB-436 breast carcinoma growth inhibition, drug combinations, stronger effect = higher value
[14] = growth inhibition of BT084 medulloblastoma cells, cell-based, ICGC_MB145, cisplatin and BGB IC40 combos (AID 1671461; in the data active means inhibition above about 80%;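 further: cells exposed to drugs for 96 hours; 0% = vehicle DMSO and 100% = high DMSO full killing control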); settings: drug combinations, stronger effect = higher value
[15] = SU-DIPG-VI glioma cell viability, MIPE4.0 library, CellTiter-Glo luminescence, qHTS (AID 1347066; cut-off not given, nearly all actives have AC50 up to about 30 µM;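 further: cells exposed to compound for 48 hours before readout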); settings: CellTiter-Glo ATP luminescence
[16] = SU-DIPG-XXV glioma cell viability, MIPE5.0 library, qHTS (AID 1347068; cut-off not given, nearly all actives have IC50 up to about 30 µM;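 further: cells exposed to compound for 48 hours before viability readout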)
[17] = ovarian cancer cell viability with rucaparib, profiling panel, oncology-focused library, rucaparib conditional (AID 1508598); settings: patient-derived ovarian cancer cells, CellTiter-Glo viability, 144 h, stronger effect = lower value
[18] = stronger effect = lower value, cell number ratio, induced over uninduced
[19] = measured here: relative caspase fold change +Dox/-Dox
[20] = measured here: total cells with miR-34 induction, stronger effect = lower value
[21] = measured here: total cells without miR-34 induction
[22] = MELAS cybrid survival, CellTiter-Glo 48 h, stronger effect = higher value
[23] = Rieske KO mouse fibroblast survival, CellTiter-Glo 72 h

SMILES: CN(C)c1ccc(C(=O)NCCCCCCC(=O)NO)cc1
- AC50 [1]: 1.48 µM (active)
- AC50 [2]: 0.743 µM (active)
- AC50 [3]: 1.05 µM (active)
- AC50 [4]: 0.934 µM (active)
- AC50 [5]: 0.934 µM (active)
- AC50 [6]: 1.18 µM (active)
- fold change [7, 18]: 0.925 (inactive) and 1.16 (inactive)
- fold change [7, 19]: 1.2 and 1.01
- cell count [7, 20]: 3030 and 2210
- cell count [7, 21]: 3270 and 1910
- z-score [8, 22]: 1.18 (inactive)
- z-score [8, 23]: 0.973
- inhibition ([9]; at 0.5 µM, stronger effect = higher value): -18.1% (inactive)
- inhibition ([9]; measured here: combination with BGB IC20, at 0.005 µM): -25.6%
- inhibition ([9]; measured here: combination with BGB IC40, at 0.005 µM): -22.1%
- inhibition ([9]; measured here: combination with BGB IC40, at 0.05 µM): -25.8%
- inhibition ([9]; measured here: combination with cisplatin, at 0.5 µM, stronger effect = higher value): -23.5%
- inhibition ([9]; measured here: combination with cisplatin, at 5 µM, stronger effect = higher value): 107%
- inhibition ([10]; BGB combo, at 5 µM): 97.7%
- inhibition ([10]; at 0.5 µM): 36.1% (inactive)
- inhibition ([10]; cisplatin combo, at 5 µM): 99.4%
- inhibition ([10]; measured here: with BGB IC20 combination, at 0.5 µM): 24.9%
- inhibition ([10]; measured here: with cisplatin IC20 combination, at 0.5 µM): 50.9%
- inhibition ([10]; single agent, at 5 µM): 99.1%
- inhibition ([11]; BGB IC20 combo, at 0.005 µM): 6.17%
- inhibition ([11]; BGB IC40 combo, at 0.005 µM): 7.19%
- inhibition ([11]; BGB IC40 combo, at 0.05 µM): 87.6%
- inhibition ([11]; at 0.5 µM): -20.5% (inactive)
- inhibition ([11]; cisplatin combo, at 0.05 µM): 87.3%
- inhibition ([11]; cisplatin combo, at 0.5 µM): -6.9%
- inhibition ([11]; cisplatin combo, at 5 µM): -44.2%
- inhibition ([11]; measured here: 5 uM single agent, at 5 µM): -34.3%
- inhibition ([12]; at 0.5 µM): 28.6% (inactive)
- inhibition ([12]; measured here: with BGB IC20, at 0.5 µM): 18.8%
- inhibition ([12]; measured here: with BGB IC20, at 5 µM): 95.5%
- inhibition ([12]; measured here: with cisplatin IC20, at 0.5 µM): 33.4%
- inhibition ([12]; measured here: with cisplatin IC20, at 5 µM): 99.7%
- inhibition ([12]; single agent, at 5 µM): 97.7%
- inhibition ([13]; at 0.5 µM): 5.27% (inactive)
- inhibition ([13]; measured here: BGB combination, at 0.5 µM): -2.54%
- inhibition ([13]; measured here: BGB combination, at 5 µM): 46.7%
- inhibition ([13]; measured here: cisplatin combination, at 0.5 µM): -2.21%
- inhibition ([13]; measured here: cisplatin combination, at 5 µM): 47.8%
- inhibition ([14]; at 0.5 µM): 27.2% (inactive)
- inhibition ([14]; cisplatin combination, at 0.5 µM): 48.8%
- inhibition ([14]; cisplatin combination, at 5 µM): 101%
- inhibition ([14]; measured here: BGB IC40 combination 0.05 uM, at 0.05 µM): 2.96%
- inhibition ([14]; single agent, at 5 µM): 104%

SMILES: OCc1ccc(-c2ccc(-c3ccc(CO)s3)o2)s1
- AC50 [1]: 14.8 µM (active)
- AC50 [2]: 20.9 µM (active)
- AC50 [3]: 18.7 µM (active)
- AC50 [4]: 16.6 µM (active)
- AC50 [5]: 23.5 µM (active)
- AC50 [6]: 16.6 µM (active)
- fold change [7, 18]: 0.99 (inactive) and 0.88 (inactive)
- fold change [7, 19]: 0.768 and 1.19
- cell count [7, 20]: 3070 and 2470
- cell count [7, 21]: 3100 and 2800
- z-score [8, 22]: -0.467 (inactive)
- z-score [8, 23]: 0.342

SMILES: CN1CCCN(C(=O)c2cccc(-c3ccc(/C=C4/C(=O)Nc5ccc(Cl)cc54)o3)c2)CC1
- AC50 [1]: 8.33 µM (active)
- AC50 [2]: 20.9 µM (active)
- AC50 [3]: 9.35 µM (active)
- AC50 [4]: 7.42 µM (active)
- AC50 [5]: 10.5 µM (active)
- AC50 [15]: 10.5 µM (active)
- AC50 [6]: 2.35 µM (active)
- IC50 [16]: 29.5 µM (active)
- viability ([17]; at 0.000305 µM, OCI-C5x cells, with rucaparib 10 µM, 100% = cells with rucaparib alone): 101% (inactive)
- viability ([17]; at 0.000305 µM, OCI-C5x cells, without rucaparib): 96.5% (active)
- viability ([17]; at 0.000305 µM, OCI-P5x cells, with rucaparib 20 µM, 100% = cells with rucaparib alone): 105% (inactive)
- viability ([17]; at 0.000305 µM, OCI-P5x cells, without rucaparib): 105% (inactive)
- viability ([17]; at 0.00122 µM, OCI-C5x cells, with rucaparib 10 µM, 100% = cells with rucaparib alone): 103% (inactive)
- viability ([17]; at 0.00122 µM, OCI-C5x cells, without rucaparib): 102% (inactive)
- viability ([17]; at 0.00122 µM, OCI-P5x cells, with rucaparib 20 µM, 100% = cells with rucaparib alone): 107% (inactive)
- viability ([17]; at 0.00122 µM, OCI-P5x cells, without rucaparib): 103% (inactive)
- viability ([17]; at 0.00488 µM, OCI-C5x cells, with rucaparib 10 µM, 100% = cells with rucaparib alone): 99.3% (active)
- viability ([17]; at 0.00488 µM, OCI-C5x cells, without rucaparib): 104% (inactive)
- viability ([17]; at 0.00488 µM, OCI-P5x cells, with rucaparib 20 µM, 100% = cells with rucaparib alone): 106% (inactive)
- viability ([17]; at 0.00488 µM, OCI-P5x cells, without rucaparib): 106% (inactive)
- viability ([17]; at 0.0195 µM, OCI-C5x cells, with rucaparib 10 µM, 100% = cells with rucaparib alone): 90.6% (active)
- viability ([17]; at 0.0195 µM, OCI-C5x cells, without rucaparib): 99.3% (active)
- viability ([17]; at 0.0195 µM, OCI-P5x cells, with rucaparib 20 µM, 100% = cells with rucaparib alone): 97.1% (active)
- viability ([17]; at 0.0195 µM, OCI-P5x cells, without rucaparib): 103% (inactive)
- viability ([17]; at 0.0781 µM, OCI-C5x cells, with rucaparib 10 µM, 100% = cells with rucaparib alone): 108% (inactive)
- viability ([17]; at 0.0781 µM, OCI-C5x cells, without rucaparib): 107% (inactive)
- viability ([17]; at 0.0781 µM, OCI-P5x cells, with rucaparib 20 µM, 100% = cells with rucaparib alone): 109% (inactive)
- viability ([17]; at 0.0781 µM, OCI-P5x cells, without rucaparib): 102% (inactive)
- viability ([17]; at 0.313 µM, OCI-C5x cells, with rucaparib 10 µM, 100% = cells with rucaparib alone): 105% (inactive)
- viability ([17]; at 0.313 µM, OCI-C5x cells, without rucaparib): 111% (inactive)
- viability ([17]; at 0.313 µM, OCI-P5x cells, with rucaparib 20 µM, 100% = cells with rucaparib alone): 100% (active)
- viability ([17]; at 0.313 µM, OCI-P5x cells, without rucaparib): 94.8% (active)
- viability ([17]; at 1.25 µM, OCI-C5x cells, with rucaparib 10 µM, 100% = cells with rucaparib alone): 98% (active)
- viability ([17]; at 1.25 µM, OCI-C5x cells, without rucaparib): 96.2% (active)
- viability ([17]; at 1.25 µM, OCI-P5x cells, with rucaparib 20 µM, 100% = cells with rucaparib alone): 95.1% (active)
- viability ([17]; at 1.25 µM, OCI-P5x cells, without rucaparib): 93.4% (active)
- viability ([17]; at 5 µM, OCI-C5x cells, with rucaparib 10 µM, 100% = cells with rucaparib alone): 2.49% (active)
- viability ([17]; at 5 µM, OCI-C5x cells, without rucaparib): 2.79% (active)
- viability ([17]; at 5 µM, OCI-P5x cells, with rucaparib 20 µM, 100% = cells with rucaparib alone): 1.66% (active)
- viability ([17]; at 5 µM, OCI-P5x cells, without rucaparib): 1.82% (active)

SMILES: OCCNC1CCCc2c1[nH]c1ccc(-c3ccccc3)cc21 (stereo unspecified)
- AC50 [1]: 18.6 µM (active)
- AC50 [2]: 26.4 µM (active)
- AC50 [3]: 20.9 µM (active)
- AC50 [4]: 13.2 µM (active)
- AC50 [5]: 10.5 µM (active)
- AC50 [6]: 10.5 µM (active)
